The values below come from PubChem BioAssay (NCATS).

A number with no mark means an inactive call. Results filed as inconclusive are left out. The source made the active and inactive calls. Unless noted, calls follow the shape of the dose curve; as a rule, active = well fitted curve in the direction sought with a large enough effect; inconclusive = small, poorly fitted or top-dose-only effect, or another doubt; inactive = no such curve, though single readings can be large; an effect the other way counts as inactive or inconclusive. Where only a bound is given, the exact number is not on record here.

Test [1] concerns the target Lysosomal acid glucosylceramidase (Homo sapiens) (UniProt P04062). Kind of test: Glucocerebrosidase-p2 (AID 348; in the data active = potency below about 10 µM; also: potency is read from the fitted curve at half-maximal effect). The settings on record: purified GBA, blue fluorogenic substrate, 40 min. A digest of the protocol:
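Compounds titrated from 0.6 nM upwards against 0.2 nM enzyme in pH 5.9 citric acid/KH2PO4, taurocholate, tween-20; blue fluorogenic substrate 80 uM, 40 min room temperature, stopped and read Ex 365/Em 440 for AC50.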

Test [2] in a line: AP1 Signaling Pathway (AID 357; active = well fitted curve in either direction with a large enough effect, not every such curve was filed as active;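 also: ME-180 reporter cells stimulated with EGF at its EC50 level; % is scaled to controls: 0 for no effect and ±100 for the full control effect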). As to conditions: ME-180 AP-1-bla reporter, EGF-induced, beta-lactamase ratio, 5 h; at 7.69 µM (top of the series) unless noted. A digest of the protocol:
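Modulation of EGF-driven AP-1 transcription was assessed with a beta-lactamase reporter in ME-180 cells. Compound and EC50 EGF were co-incubated 5 hours at 37 °C before 2.5-hour CCF4 loading at room temperature and dual-emission reading.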

The nature of test [3]: Stat Signaling Pathway (AID 446; active = well fitted curve in either direction with a large enough effect, not every such curve was filed as active;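 also: ME-180 cervical cancer cells given 40 pM IL-6 alongside compound; SIE-controlled beta-lactamase reporter measured as 460/530 nm FRET emission ratio; % is scaled to controls: 0 for no effect and ±100 for the full control effect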). As to conditions: ME-180 SIE beta-lactamase reporter, IL-6 stimulated, 5 h; at 7.69 µM (top of the series) unless noted. The method, boiled down: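 Screening format detects activators and inhibitors alike: ME-180 SIE-bla cells stimulated at 40 pM IL-6 for 5 hrs with compound, then dual-emission beta-lactamase read at 405 nm excitation.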
Test [4] deals with Glucocorticoid receptor (Homo sapiens) (UniProt P04150). Kind of test: GR-GFP Redistribution (AID 450;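 active = compounds whose dose series gives a full or clear partial fitted curve of increased nuclear translocation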; also: potency is read from the fitted curve at half-maximal effect). As to conditions: U2OS GR-GFP nuclear translocation, laser cytometry, 2 h.
Test [5] shares this target. Kind of test: GR-EFC Redistribution (AID 451; calls by dose curve; also: potency is read from the fitted curve at half-maximal effect). As to conditions: CHO-K1 GR-EFC translocation, beta-gal luminescence, 2 h. The method, boiled down:
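CHO-K1 cells stably expressing nuclear-localized β-gal enzyme acceptor and GR fused C-terminally to the enzyme donor fragment; ligand-driven nuclear translocation restores β-gal by complementation. Compounds titrated up to 46 uM final, 2 h at 37 °C; luminescence read.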

Test [6] deals with Mitogen-activated protein kinase 10 (Mus musculus) (UniProt Q61831). Kind of test: JNK3 AlphaScreen Assay (AID 530; active = well fitted curve in either direction with a large enough effect, not every such curve was filed as active;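 also: kinase came from lysate of stimulated human HepG2 cells; signal reports phosphorylation of biotinylated GST-cJun 1-79 at Ser73 with 10 µM ATP; % is scaled to controls: 0 for no effect and ±100 for the full control effect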). The settings on record: JNK3 lysate, c-Jun phosphorylation; series mostly up to 57.1 µM. A digest of the protocol:
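JNK3 came from HepG2 lysates pre-activated with IL-1beta and TNF-alpha and phosphorylated biotinylated GST-cJun (1-79) at 10 uM ATP, pH 7.6, room temperature. Compounds were titrated. AlphaScreen signal used anti-phospho-cJun (Ser73) antibody.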

Test [7] addresses 3',5'-cyclic-AMP phosphodiesterase 4B (Homo sapiens) (UniProt Q07343). Kind of test: qHTS Assay for Inhibitors of PDE-IV (AID 607; active = well fitted activation curve with a large enough effect in the main read-out, with a control signal flat, not every such curve was filed as active; also: % of control where 0% means no effect). The settings on record: HEK293 ACTOne CNG channel cells, membrane potential fluorescence; series mostly up to 22.9 µM. The method, boiled down: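 The readout is membrane depolarisation from a cAMP-sensing CNG channel, detected with a potential dye at ex 535/em 590. Cells were HEK293-derived (endogenous PDE-IV) at 1000 cells/well, titrated up to 22.9 uM final.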

For test [8], the target named is Dual specificity protein kinase CLK4 (Homo sapiens) (UniProt Q9HAZ1). Kind of test: qHTS Assay for Inhibitors of CDC-like Kinase 4 (ADP-FP Assay) (AID 1795). Also: nearly all actives have a fitted effect of over 60% in size. Also: potency is read from the fitted curve at half-maximal effect. As to conditions: Transcreener ADP fluorescence polarization; series mostly up to 50 µM. A digest of the protocol: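 Clk4 6.25 nM; RS peptide 100 uM; ATP 1 uM; 25 mM Tris pH 7.5, 10 mM MgCl2; 1 h reaction. ADP detected via antibody/orange tracer FP displacement; TG003 positive control.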

The target in test [9] is Ubiquitin carboxyl-terminal hydrolase 1 (Homo sapiens) (UniProt O94782). Kind of test: Inhibitors of USP1/UAF1: Pilot qHTS (AID 504865).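 Also: rhodamine fluorescence freed from ubiquitin-rhodamine substrate followed over time; top concentration of the series differs between compounds; % is scaled to controls: 0 for no effect and ±100 for the full control effect; nearly all actives have a fitted effect of over 35% in size.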 As to conditions: purified USP1/UAF1, Ub-rhodamine cleavage fluorescence; series mostly up to 54.9 µM. A digest of the protocol: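 In 50mM HEPES pH 7.8 containing 0.5mM EDTA, 1mM TCEP, 0.1 mg/ml BSA and 0.01% Tween-20, 1nM USP1/UAF1 is exposed to compound for 15 min, then Ub-Rho (150nM final) is added and fluorescence is read over time.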
Ubiquitin carboxyl-terminal hydrolase 1 (Homo sapiens), sequence (O94782 whole entry, looked up): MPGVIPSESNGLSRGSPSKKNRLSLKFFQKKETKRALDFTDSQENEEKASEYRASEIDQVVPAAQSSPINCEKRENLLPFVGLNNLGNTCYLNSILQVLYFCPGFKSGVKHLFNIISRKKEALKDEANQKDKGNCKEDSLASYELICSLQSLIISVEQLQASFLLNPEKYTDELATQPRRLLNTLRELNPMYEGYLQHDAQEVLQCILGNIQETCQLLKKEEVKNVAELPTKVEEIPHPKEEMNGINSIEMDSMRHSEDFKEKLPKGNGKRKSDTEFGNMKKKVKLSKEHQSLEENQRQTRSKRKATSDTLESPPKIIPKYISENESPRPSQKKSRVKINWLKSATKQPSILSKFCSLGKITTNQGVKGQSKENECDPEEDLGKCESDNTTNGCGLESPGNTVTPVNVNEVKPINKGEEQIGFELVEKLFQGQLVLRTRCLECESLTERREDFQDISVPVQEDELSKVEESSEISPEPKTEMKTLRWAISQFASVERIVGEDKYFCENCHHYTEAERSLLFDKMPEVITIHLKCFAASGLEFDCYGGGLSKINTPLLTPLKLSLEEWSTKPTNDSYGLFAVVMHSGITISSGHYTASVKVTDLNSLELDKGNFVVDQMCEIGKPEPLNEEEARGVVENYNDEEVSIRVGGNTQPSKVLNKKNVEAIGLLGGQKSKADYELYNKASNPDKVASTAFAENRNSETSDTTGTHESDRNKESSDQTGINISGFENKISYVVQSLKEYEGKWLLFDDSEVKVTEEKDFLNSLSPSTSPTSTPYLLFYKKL

The nature of test [10]: Primary qHTS for small molecule stabilizers of the endoplasmic reticulum resident proteome: Secreted ER Calcium Modulated Protein (SERCaMP) assay (AID 1508630). Also: % is scaled to controls: 0 for no effect and ±100 for the full control effect. As to conditions: SH-SY5Y GLuc-SERCaMP (Gaussia luciferase released on ER calcium loss) secretion, thapsigargin, luminescence; series mostly up to 38.4 µM. A digest of the protocol: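 GLuc-SERCaMP-expressing SH-SY5Y cells, pretreated 16 h with compound, are challenged with thapsigargin to empty ER calcium stores; after 4 h, coelenterazine is added directly to the medium and luminescence is imaged.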

In test [11] the target is Rap guanine nucleotide exchange factor 3 (Homo sapiens) (UniProt O95398). Kind of test: Confirmatory qHTS for antagonist of cAMP-regulated guanine nucleotide exchange factor 3 (EPAC1) (AID 1645880). Also: nearly all actives have a fitted effect of over 55% in size. Also: potency is read from the fitted curve at half-maximal effect.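 As to activity, negative = inhibition: plate controls were DMSO only for no effect and full effect of the ATA control for full effect.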 The settings on record: EPAC1 Rap1B-BODIPY-GDP exchange, fluorescence; series mostly up to 115 µM. A digest of the protocol:
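Nucleotide exchange uses 100 nM EPAC1, 250 nM RAP1B-BODIPY-GDP and 50 uM GDP, with compounds in a concentration-titration series. After 5 min at room temperature, fluorescence (480 nm ex/540 nm em) is read every 5 min for 30 min. Data are normalized to control ATA and DMSO.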

Test [12] addresses Rap guanine nucleotide exchange factor 4 (Homo sapiens) (UniProt Q8WZA2). Kind of test: Confirmatory qHTS for agonist of cAMP-regulated guanine nucleotide exchange factor 4 (EPAC2) (AID 1645884).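 Also: nucleotide exchange releases bodipy-GDP from Rap1 and this lowers its fluorescence; nearly all actives have a fitted effect of over 65% in size.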 Also: potency is read from the fitted curve at half-maximal effect. The settings on record: EPAC2 GEF activity, Rap1B-BODIPY-GDP fluorescence; series mostly up to 154 µM.
Test [13] has the same target. Kind of test: Confirmatory qHTS for antagonist of cAMP-regulated guanine nucleotide exchange factor 4 (EPAC2) (AID 1645885). Also: % is scaled to controls: 0 for no effect and ±100 for the full control effect; nearly all actives have a fitted effect of over 25% in size. The settings on record: EPAC2 Rap1B-BODIPY-GDP exchange fluorescence, biochemical; series mostly up to 114 µM.
Test [14] can be described thus: NFAT Signaling Pathway (AID 444; active = well fitted curve in either direction with a large enough effect, not every such curve was filed as active). As to conditions: Jurkat NFAT-bla M1, carbachol, beta-lactamase ratio, 5 h; at 7.69 µM (top of the series) unless noted. The method, boiled down:
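Jurkat cells carrying an NFAT-driven β-lactamase reporter and co-transfected muscarinic M1 receptor were treated with compound plus carbachol (1 uM final, an EC50 level) for 5 h at 37 °C. CCF4 loading followed for 1 h at RT; 460/530 nm ratio gave %activity.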

Test [15] deals with Rap guanine nucleotide exchange factor 3 (Homo sapiens) (UniProt O95398). Kind of test: Confirmatory qHTS for agonist of cAMP-regulated guanine nucleotide exchange factor 3 (EPAC1) (AID 1645881).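 Also: EPAC1 catalysed release of BODIPY-GDP from Rap1B seen as fluorescence loss; 100% = effect of cAMP agonist control; nearly all actives have a fitted effect of over 75% in size.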 As to conditions: EPAC1 Rap1B BODIPY-GDP exchange fluorescence; series mostly up to 154 µM.
Rap guanine nucleotide exchange factor 3 (Homo sapiens), sequence (O95398 whole entry, looked up): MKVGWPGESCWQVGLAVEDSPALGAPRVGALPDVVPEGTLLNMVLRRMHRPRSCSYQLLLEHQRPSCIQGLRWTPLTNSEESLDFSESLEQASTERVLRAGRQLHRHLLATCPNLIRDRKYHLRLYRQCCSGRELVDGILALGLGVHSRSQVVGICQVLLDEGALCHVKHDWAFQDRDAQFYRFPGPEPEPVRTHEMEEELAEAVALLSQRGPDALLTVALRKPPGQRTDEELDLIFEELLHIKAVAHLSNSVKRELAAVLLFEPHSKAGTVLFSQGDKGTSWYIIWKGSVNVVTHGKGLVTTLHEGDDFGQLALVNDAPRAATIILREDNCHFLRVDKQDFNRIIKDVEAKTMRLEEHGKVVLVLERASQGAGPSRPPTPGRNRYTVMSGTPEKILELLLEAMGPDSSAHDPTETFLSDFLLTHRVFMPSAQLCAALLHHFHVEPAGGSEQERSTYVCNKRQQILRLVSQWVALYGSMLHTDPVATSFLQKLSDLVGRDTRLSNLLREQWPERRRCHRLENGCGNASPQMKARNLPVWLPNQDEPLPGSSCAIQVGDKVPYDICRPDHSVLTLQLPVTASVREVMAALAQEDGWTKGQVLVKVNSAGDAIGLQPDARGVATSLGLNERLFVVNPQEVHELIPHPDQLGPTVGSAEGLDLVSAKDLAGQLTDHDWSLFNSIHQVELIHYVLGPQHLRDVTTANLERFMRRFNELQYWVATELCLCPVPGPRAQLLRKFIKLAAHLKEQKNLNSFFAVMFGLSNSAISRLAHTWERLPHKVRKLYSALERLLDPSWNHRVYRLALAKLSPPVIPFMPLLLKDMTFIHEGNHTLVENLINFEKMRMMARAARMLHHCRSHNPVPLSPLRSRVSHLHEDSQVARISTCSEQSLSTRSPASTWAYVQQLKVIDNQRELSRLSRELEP
Test [16] has as its target Cytochrome P450 1A2 (Homo sapiens) (UniProt P05177). Kind of test: p450-cyp1a2 (AID 410; calls by dose curve; also: potency is read from the fitted curve at half-maximal effect;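 as to activity change, negative = inhibition: -100% = full effect of reference inhibitor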). As to conditions: recombinant CYP1A2, luciferin-ME demethylation, luminescence; series mostly up to 57 µM. The method, boiled down:
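Human CYP1A2 (20nM) demethylated Luciferin-ME at its Km (100uM) in 100mM KPO4. After 10 min compound preincubation, NADPH regeneration ran the reaction 60 min at room temperature. Luciferin was read by luminescence, normalized to 57 uM furafylline.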

The target in test [17] is Cytochrome P450 3A4 (Homo sapiens) (UniProt P08684). Kind of test: qHTS Assay for Activators of Cytochrome P450 3A4 (AID 885). Also: nearly all actives have a fitted effect of over 65% in size. The settings on record: recombinant CYP3A4, Luciferin-PPXE luminescence, 60 min; series mostly up to 57.1 µM. The method, boiled down: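 Steps: enzyme/substrate mix dispensed; compound added, 10 min RT; NADPH regeneration solution added, 60 min RT; luciferin detection buffer stops reaction; 20 min later luminescence measured.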
Cytochrome P450 3A4 (Homo sapiens), sequence (P08684 whole entry, looked up): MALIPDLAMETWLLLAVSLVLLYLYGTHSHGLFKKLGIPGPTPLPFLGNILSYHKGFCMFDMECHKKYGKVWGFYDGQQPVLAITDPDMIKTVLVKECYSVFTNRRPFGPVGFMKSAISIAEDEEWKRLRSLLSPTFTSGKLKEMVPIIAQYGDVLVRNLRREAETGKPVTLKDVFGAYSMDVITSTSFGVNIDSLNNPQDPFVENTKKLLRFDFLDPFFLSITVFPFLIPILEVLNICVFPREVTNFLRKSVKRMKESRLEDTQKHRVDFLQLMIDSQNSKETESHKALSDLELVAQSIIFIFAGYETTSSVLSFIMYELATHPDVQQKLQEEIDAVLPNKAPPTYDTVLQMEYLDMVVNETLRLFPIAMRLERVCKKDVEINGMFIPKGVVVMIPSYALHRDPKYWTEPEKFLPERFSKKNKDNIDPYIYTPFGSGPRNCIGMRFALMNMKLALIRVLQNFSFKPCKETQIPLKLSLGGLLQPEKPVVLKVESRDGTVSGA

Lysosomal acid glucosylceramidase (Homo sapiens), sequence (P04062 whole entry, looked up): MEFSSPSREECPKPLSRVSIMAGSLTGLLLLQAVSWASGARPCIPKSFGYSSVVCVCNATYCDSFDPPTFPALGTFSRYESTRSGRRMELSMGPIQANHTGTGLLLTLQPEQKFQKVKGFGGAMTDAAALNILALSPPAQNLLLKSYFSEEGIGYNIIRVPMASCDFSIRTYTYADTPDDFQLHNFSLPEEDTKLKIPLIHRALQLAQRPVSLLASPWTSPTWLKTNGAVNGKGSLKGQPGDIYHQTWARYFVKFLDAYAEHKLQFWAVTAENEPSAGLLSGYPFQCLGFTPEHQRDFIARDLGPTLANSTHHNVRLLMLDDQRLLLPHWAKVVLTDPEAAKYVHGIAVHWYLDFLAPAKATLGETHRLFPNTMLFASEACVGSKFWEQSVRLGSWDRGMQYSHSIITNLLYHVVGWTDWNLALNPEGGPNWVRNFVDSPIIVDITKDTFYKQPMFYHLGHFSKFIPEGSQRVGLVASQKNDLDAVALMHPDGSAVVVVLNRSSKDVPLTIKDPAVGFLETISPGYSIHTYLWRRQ
3',5'-cyclic-AMP phosphodiesterase 4B (Homo sapiens), sequence (Q07343 whole entry, looked up): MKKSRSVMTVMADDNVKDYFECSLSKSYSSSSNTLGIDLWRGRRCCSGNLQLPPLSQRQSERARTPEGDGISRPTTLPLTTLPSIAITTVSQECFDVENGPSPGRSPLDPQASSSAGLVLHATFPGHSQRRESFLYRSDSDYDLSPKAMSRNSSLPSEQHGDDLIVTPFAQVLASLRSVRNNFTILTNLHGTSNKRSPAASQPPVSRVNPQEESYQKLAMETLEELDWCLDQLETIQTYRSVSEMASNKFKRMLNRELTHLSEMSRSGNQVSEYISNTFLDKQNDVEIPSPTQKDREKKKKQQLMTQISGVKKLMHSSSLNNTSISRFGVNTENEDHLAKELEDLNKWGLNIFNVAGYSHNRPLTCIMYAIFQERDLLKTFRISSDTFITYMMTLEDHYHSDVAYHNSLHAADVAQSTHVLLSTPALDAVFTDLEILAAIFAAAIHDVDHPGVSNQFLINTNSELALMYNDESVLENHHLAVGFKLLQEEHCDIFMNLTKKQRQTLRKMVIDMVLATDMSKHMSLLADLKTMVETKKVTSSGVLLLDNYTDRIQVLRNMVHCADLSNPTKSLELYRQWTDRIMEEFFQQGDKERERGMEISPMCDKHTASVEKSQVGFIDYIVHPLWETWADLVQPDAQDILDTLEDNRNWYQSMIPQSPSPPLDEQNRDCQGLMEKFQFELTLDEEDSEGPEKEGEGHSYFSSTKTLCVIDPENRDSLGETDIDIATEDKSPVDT
Rap guanine nucleotide exchange factor 4 (Homo sapiens), sequence (Q8WZA2 whole entry, looked up): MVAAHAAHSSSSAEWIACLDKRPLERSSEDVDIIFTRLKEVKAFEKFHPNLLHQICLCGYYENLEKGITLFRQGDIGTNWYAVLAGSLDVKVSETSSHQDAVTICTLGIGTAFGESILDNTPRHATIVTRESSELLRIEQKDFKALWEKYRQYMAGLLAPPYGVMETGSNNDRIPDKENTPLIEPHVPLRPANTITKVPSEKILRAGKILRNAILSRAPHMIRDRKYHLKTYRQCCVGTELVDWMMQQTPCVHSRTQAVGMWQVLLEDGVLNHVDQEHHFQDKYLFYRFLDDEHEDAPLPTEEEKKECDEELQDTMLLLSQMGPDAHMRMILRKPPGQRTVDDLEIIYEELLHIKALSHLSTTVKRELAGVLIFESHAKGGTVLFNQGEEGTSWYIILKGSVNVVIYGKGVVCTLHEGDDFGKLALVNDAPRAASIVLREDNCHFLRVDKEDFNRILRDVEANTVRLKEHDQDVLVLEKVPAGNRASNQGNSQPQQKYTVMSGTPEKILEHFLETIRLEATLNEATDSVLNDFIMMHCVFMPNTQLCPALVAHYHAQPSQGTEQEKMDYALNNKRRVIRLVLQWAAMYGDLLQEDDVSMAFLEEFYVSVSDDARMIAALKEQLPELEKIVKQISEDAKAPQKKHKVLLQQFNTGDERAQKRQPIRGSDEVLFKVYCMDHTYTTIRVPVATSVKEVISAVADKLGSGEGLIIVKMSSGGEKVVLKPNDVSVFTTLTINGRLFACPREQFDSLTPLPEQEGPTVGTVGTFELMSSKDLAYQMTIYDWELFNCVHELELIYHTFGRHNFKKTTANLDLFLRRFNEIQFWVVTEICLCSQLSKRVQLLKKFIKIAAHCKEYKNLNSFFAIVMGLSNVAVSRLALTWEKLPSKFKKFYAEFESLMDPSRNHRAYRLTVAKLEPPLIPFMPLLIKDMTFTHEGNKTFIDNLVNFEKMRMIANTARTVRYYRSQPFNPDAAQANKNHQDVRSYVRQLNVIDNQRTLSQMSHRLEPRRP
Cytochrome P450 1A2 (Homo sapiens), sequence (P05177 whole entry, looked up): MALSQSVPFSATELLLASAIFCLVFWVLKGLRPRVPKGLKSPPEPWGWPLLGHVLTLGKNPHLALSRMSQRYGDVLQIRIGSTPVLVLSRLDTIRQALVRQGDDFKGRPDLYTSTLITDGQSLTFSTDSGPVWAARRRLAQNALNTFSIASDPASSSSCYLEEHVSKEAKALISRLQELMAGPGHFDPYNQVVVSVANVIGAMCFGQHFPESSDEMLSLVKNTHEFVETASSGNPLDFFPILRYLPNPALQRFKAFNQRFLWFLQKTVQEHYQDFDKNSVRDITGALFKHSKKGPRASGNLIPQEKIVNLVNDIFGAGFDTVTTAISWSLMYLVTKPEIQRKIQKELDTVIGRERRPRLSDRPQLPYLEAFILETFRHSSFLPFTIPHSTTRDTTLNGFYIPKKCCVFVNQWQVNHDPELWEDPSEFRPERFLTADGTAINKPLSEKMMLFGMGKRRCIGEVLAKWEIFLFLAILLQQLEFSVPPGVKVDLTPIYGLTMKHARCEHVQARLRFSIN

As for `N#CCCn1c(=O)c(-c2ccc(Cl)cc2)nc2cnc(Nc3ccccc3)nc21`, the Potency was over 11.4 µM in [1], over 9.22 µM in [4], over 46 µM in [5] and 79.3 µM (active) in test [12]. In addition, the activity change, negative = inhibition in test [2] was -28%. Further, in test [3], the activity, negative = inhibition is -24.6%. The Potency result in [6], in [7], in test [8], in test [9], in [11] and in test [13] was “inactive” each time. The result in [10] was inactive.
For the compound `COc1ccc(Oc2ncc3ncc(=O)n(Cc4ccc(F)cc4)c3n2)cc1`, the Potency in [1] is over 11.4 µM; in test [4], over 9.22 µM; in [5], over 46 µM. For the same compound, the activity change, negative = inhibition in [2] was -18.4%; in test [14], -10.2%. Besides, the activity, negative = inhibition in test [3] is -0.377%. Moreover, the Potency result in test [6], in test [11] and in test [15] was “inactive” each time. Moreover, the outcome in [10] was inactive.
Regarding `COc1ccc(C(=O)N2CCC3(CCCN(c4cccc(-c5ccccc5)c4)C3)CC2)cc1`, the Potency is over 11.4 µM in test [1] and over 46 µM in test [5]. For the same compound, the activity change, negative = inhibition in test [2] was 11.7%. For the same compound, the activity, negative = inhibition in [3] was 1.07%. The Potency result in [6], in test [7], in test [11] and in [13] was “inactive” throughout. For the same compound, the result in [10] was inactive.
As for `Cn1cccc1C(=O)N1CCC2(CCCN(c3cccc(-c4ccccc4)c3)C2)CC1`, the Potency was over 11.4 µM in [1], 15.8 µM (active) in test [16] and over 46 µM in test [5]. In addition, the activity change, negative = inhibition in test [2] is 7.29%; in test [14] it was -13.3%. In addition, the activity, negative = inhibition in [3] is 2.34%. Moreover, the Potency result in test [17], in test [11], in [15], in test [12] and in test [13] was “inactive” in each case. For the same compound, the result in test [10] was inactive.
With `CCCCCc1c2c(cc(O)c1C(=O)O)OC(=O)c1cc(C(=O)CCCC)c(OC)cc1O2`, the outcome in [10] was inactive. Also, the Potency in test [11] is 42.6 µM (active). For the same compound, the Potency entry in test [15] and in test [12] was “inactive” throughout.
Consider `CN(C)c1ncc2nc(CCc3ccccc3)c(=O)n(Cc3ccc(F)cc3)c2n1`, for which the Potency in test [1] was over 11.4 µM; in test [16] it was 10 µM (active); in [4], over 9.22 µM; in test [5], over 46 µM. Besides, the activity change, negative = inhibition was 8.4% in test [2] and -4.39% in [14]. Besides, the activity, negative = inhibition in test [3] is 13.2%. For the same compound, the Potency result in test [7], in test [17], in test [11], in test [15], in test [12] and in [13] was “inactive” throughout. Also, in test [10], the result was inactive.
For `COc1cccc(Nc2ncc3ncc(=O)n(Cc4cccs4)c3n2)c1`, the Potency in test [1] was over 11.4 µM; in [16], 1.58 µM (active); in test [4], over 9.22 µM; in test [5], over 46 µM; in test [8], 0.501 µM (active). In addition, the Potency entry in test [6], in [9], in test [11], in [15] and in test [12] was “inactive” each time. Moreover, the result in [10] was inactive.
Regarding `COc1ccc(-n2c(=O)c(-c3cccs3)nc3cnc(Nc4cccc(OC)c4)nc32)cc1`, the Potency in [1] was over 11.4 µM; in test [5], over 46 µM. Also, the activity change, negative = inhibition in test [2] was -24.6%. Besides, the Potency result in test [16], in [6], in [17], in [11] and in test [13] was “inactive” each time. The activity, negative = inhibition in test [3] is -11%. In [10], the result was inactive.
On to `Cn1cc(-c2nc3cnc(N4CCOCC4)nc3n(CCC#N)c2=O)c2ccccc21`, for which the Potency is over 11.4 µM in test [1] and over 9.22 µM in [4]. In addition, the activity change, negative = inhibition in test [2] was -11.7%; in test [14], -7.6%. Also, in [3], the activity, negative = inhibition was -5.04%. Besides, the Potency result in test [6], in test [7], in test [17], in test [8], in [9] and in test [11] was “inactive” throughout. Also, the Potency entry in [13] is “inactive”. Also, the result in test [10] was inactive.
